Compound activity: PubChem BioAssay, National Center for Advancing Translational Sciences (NCATS)
Only some compounds are listed: those with a hit (about 19% of all), similar ones and a draw of the others.
MCF10A rereplic: DNA re-replication induction in MCF 10a cells; MCF 10A DNA re-replication, Hoechst nuclear intensity, 48 h; Potency, µM (series often up to 46.1 µM), for the others: top-dose activity, positive = re-replication, usual class: activators; actives 2.9% (n = 350,000); AID 624296; further: potency means the concentration at half of the fitted maximal effect; % of control where 0% means no effect; nearly all actives have a fitted effect of over 50% in size
Chronic BCR inh: inhibitors of chronic active B-cell receptor signaling | Potency, µM (titrated, usually from 46.1 µM), without a hit: top-dose activity change, negative = inhibition, hits mostly inhibitors | ABC-DLBCL IkBa-CBG/CBR reporter, luminescence ratio, 4 h | actives 0.05% (n = 340,000) | AID 493014; active means well fitted inhibition curve with a large enough effect in the signal ratio, with a control signal flat, not every such curve was filed as active; inconclusive means small, poorly fitted or top-dose-only effect, or effect the other way, or a change in a side signal; the % refers to the signal ratio;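 further: potency means the concentration at half of the fitted maximal effect; plate controls were basal doxycycline-induced cells for no effect and cells given 10 µM MG132 for full effect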
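TMD8 human ABC-DLBCL cells with doxycycline-inducible IκBα–green luciferase fusion and unfused red luciferase, in 0.5% FBS medium; compounds up to 46 uM, 4 h at 37C. Green/red luminescence ratio, filter-overlap corrected, fitted to concentration-response curves.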
SW480 rerep: inducers of DNA re-replication in SW480 colon cancer cells | actives 1.8% (n = 340,000) | AID 624297 | SW480 DNA re-replication, Hoechst DNA content imaging, 48 h | Potency, µM (top dose mostly 46.1 µM), for inactives: at the top dose re-replication activation, hits mostly activators; further: potency means the concentration at half of the fitted maximal effect; % of control where 0% means no effect; nearly all actives have a fitted effect of over 55% in size
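Hoechst fluorescence of nuclei (405 nm excitation, 500-530 nm emission) measured by plate-scanning imager after 48 hr compound exposure at 37 C; re-replication scored as increased number of nuclei with elevated intensity.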
IL-1B inflam inh: inflammasome signaling inhibition, IL-1 beta readout | actives 4.7% (n = 360,000) | activity change, % at 57.5 µM | THP-1 LPS/ATP IL-1B secretion, AlphaLISA, 16 h; hits give low values; in the data active means activity change below about -50%; inconclusive means mostly about -30% to -49%; further: on the % scale 0 is the no-effect control and ±100 the full control effect
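Secreted IL-1B measured by AlphaLISA bead assay after 16 h compound exposure of THP-1 cells; compounds (final up to 57.5 uM) added 1 h before LPS (250 ng/mL) and ATP (1.25 mM) stimulation; lower signal means less secretion.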
DT40 TDP1 no CPT: qHTS for Inhibitors of human tyrosyl-DNA phosphodiesterase 1 (TDP1): qHTS in cells in absence of CPT; DT40 Tdp1-/- hTDP1 cells, no CPT, ATP luminescence, 48 h; Potency, µM (titrated, usually from 46.2 µM), inactives show at the highest dose activity change, negative = growth inhibition, hits mostly inhibitors; actives 15% (n = 420,000); further: potency means the concentration at half of the fitted maximal effect; on the % scale 0 is the no-effect control and ±100 the full control effect; nearly all actives have a fitted effect of over 55% in size
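Seeded 400 DT40-hTDP1 cells/well (vehicle DMSO, no 20 nM CPT); pinned compounds; ≥48 hr at 37 °C; CellTiter-Glo luminescence as viability measure.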
DT40 TDP1 CPT: DT40-hTDP1 cell growth loss with CPT. chicken DT40 Tdp1-/-;hTDP1 cells + 20 nM CPT, ATP luminescence, 48 h. Potency, µM (doses to about 46.2 µM), for inactives: at the highest dose activity change, negative = growth inhibition, usual class: inhibitors. actives 12% (n = 420,000). AID 686979; further: potency means the concentration at half of the fitted maximal effect; on the % scale 0 is the no-effect control and ±100 the full control effect; nearly all actives have a fitted effect of over 55% in size
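Chicken DT40 Tdp1-/- cells complemented with human TDP1, 400 cells/well, exposed to compounds plus 20 nM camptothecin for at least 48 h at 37 C; viability read as ATP content by CellTiter-Glo luminescence.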
The depositor's hits bear a star; ? = inconclusive; · = not tested or not shown; [ ] = dose if it differs, or a comment. Unless noted, the call rests on the fitted dose curve; in most records, active means well fitted curve in the direction sought with a large enough effect; inconclusive means small, poorly fitted or top-dose-only effect, or another doubt; inactive means no such curve, though single readings can be large; an effect the other way counts as inactive or inconclusive.

SMILES | MCF10A rereplic | Chronic BCR inh | SW480 rerep | IL-1B inflam inh | DT40 TDP1 no CPT | DT40 TDP1 CPT
COC(=O)C1=CN(c2ccc(F)cc2)C(N)=C(C#N)C1c1cccc(F)c1 (centres undefined) | · | · | · | -16 | 12µM* | 7.3µM*
OC[C@@H]1CN(Cc2ccncc2)C[C@H](n2cnc3c(NC4CCCC4)ncnc32)O1 | · | · | · | 12 | -3% | -20%
O/N=C(/CBr)c1ccc2ccccc2c1 | · | · | · | · | -30% | 3%
COc1ccc(C=O)cc1COc1ccc([N+](=O)[O-])c(C)c1 | ? | ? | 15µM* | 15 | 21µM* | 16µM*
COc1ccc(C2CC(c3ccccc3)=NN2C(=O)COC(=O)c2cccc(N)c2)cc1 (centres undefined) | 17% | ? | 11% | -14 | ? | ?
Cc1nc(-c2ccccc2)sc1-c1ccc(SCC(=O)Nc2ccc(F)cc2F)nn1 | · | · | · | · | ? | -28%
Cc1ccc2cc3cc(C(=O)N(CC(=O)NC4CCCC4)c4cccc(C)c4C)sc3nc2c1 | 1% | 9% | 24% | -11 | 18µM* | 23µM*
Cc1cc(C(=O)COC(=O)c2ccc3c(c2)NC(=O)CS3)c(C)n1CC1CCCO1 (centres undefined) | ? | -5% | ? | 5 | 16µM* | ?
CC(=NNC(=S)N1CCN(c2ccccn2)CC1)c1ccccn1 | 0% | · | ? | 41 | 16µM* | 18µM*
CC(C)(C)c1ccc(C(=O)Nc2cc(-c3ccccc3)nn2-c2ccccc2)cc1 | · | · | · | · | ? | -25%
COc1ccc(-c2c(C(=O)c3ccccc3)[nH]c(N)c2C(=O)NCc2ccccc2)cc1OC | · | · | · | -5 | ? | ?
O=C1N/C(=N\N=C\c2cccs2)SC1Cc1cccc(Cl)c1 (centres undefined) | 2.9µM* | ? | ? | 15 | 10µM* | 12µM*
Cc1ccc(NC(=O)NNC(=O)CN2C(=O)COc3ccccc32)cc1 | -5% | 10% | -5% | 20 | 18% | -1%
COc1ccc(S(=O)(=O)c2c(Nc3cccc(C)c3C)sc(C(=O)c3ccccc3)c2N)cc1 | · | · | · | · | 3.3µM* | 2.9µM*
COc1cccc(NC(=O)CSc2nc(=O)n(Cc3ccncc3)c3c2CCC3)c1 | · | 0% | · | · | -10% | 6%
CCOc1cc(C(=S)N2CCCC2)ccc1OCC(=O)Nc1c(C)cc(C)cc1C | -8% | -4% | -1% | -4 | 16µM* | 18µM*
COCCCNC(=O)c1cccn2c(=O)c3cc4ccccc4cc3nc12 | 13µM* | 5% | ? | -86* | 7.3µM* | 18µM*
Cc1nn(C)c2ncc(C(=O)c3cc(F)ccc3O)cc12 | -5% | -6% | 3% | -17 | ? | ?
O=C(COc1ccc([N+](=O)[O-])cc1)Nc1ccc2c(c1)nc1n2CCOC1 | 23µM* | ? | ? | 6 | ? | ?
CC1=C(C(=O)Nc2ccc(Cl)cc2)C(c2ccccc2F)n2nc(SCc3cccc(Cl)c3)nc2N1 (centres undefined) | · | · | · | · | 23µM* | ?
Cc1ccccc1-n1cc(-c2ccccc2)nc1SCC(=O)Nc1ccc(F)cc1 | · | -4% | · | · | ? | ?
N#CC1=C(N)Oc2cc(N)ccc2C1c1ccc(Cl)cc1 (centres undefined) | ? | 0% | ? | -75* | -1% | -7%
C=CCNc1oc(Cc2cccc3ccccc23)nc1C#N | 0% | 9% | -5% | 10 | -15% | -4%
Cc1ccc2c(c1)N(C(=O)N1CCC(C(=O)NCc3cccs3)CC1)CC(C)O2 (centres undefined) | · | · | · | · | 18µM* | ?
COc1ccc(C)c(NC(=O)NCCc2cnc[nH]2)c1 | -2% | 1% | 3% | -4 | 2% | 30%
SMILES | MCF10A rereplic | Chronic BCR inh | SW480 rerep | IL-1B inflam inh | DT40 TDP1 no CPT | DT40 TDP1 CPT
COc1ccc(/C=C/C(=O)NCc2ccccn2)cc1OC | -13% | 11% | -3% | -73* | -3% | -9%
CC(C)[C@H](CO)Nc1nc(Nc2ccc(Cl)c(C(=O)O)c2)c2ncn(C(C)C)c2n1 | 8% | -3% | 3% | 8 | -4% | 1%
C[C@@H]1CN([C@H](C)CO)C(=O)c2cccc(NC(=O)Nc3ccc(F)cc3)c2O[C@H]1CN(C)C(=O)Nc1ccc(C(F)(F)F)cc1 | -26% | ? | 4% | -70* | ? | ?
Cn1c(NCc2ccc(Cl)cc2)nc2ccccc21 | -1% | 3% | 1% | ? | 15µM* | ?
CCOC(=O)c1nc(Nc2cc(C)cc(C)c2)c2ccccc2n1 | 21% | ? | -21% | 0 | 21µM* | 18µM*
CCOc1ccccc1-c1cc(C(=O)Nc2ccc(C(=O)O)cc2)c2ccccc2n1 | ? | 1% | 12% | 24 | -28% | ?
CCc1ccc(C2=CC(c3cccc(Br)c3)n3nnnc3N2)cc1 (centres undefined) | · | 0% | · | · | 15µM* | 18µM*
COC(=O)c1cccc(NC(=O)CSc2nc3cccnc3n2C)c1 | 23% | ? | 0% | ? | 16µM* | ?
N#Cc1nc(COc2ccc(F)cc2)oc1N1CCCC1 | 1% | 12% | 10% | -26 | -4% | -1%
CCOC(=O)c1c(NC(=O)CN2C(=O)C(=O)N(C(C)C)C2=O)sc(C)c1CC | -1% | 7% | -2% | 11 | ? | ?
Cc1ccc(OCCn2c(C3CC(=O)N(Cc4ccc(F)cc4)C3)nc3ccccc32)c(C)c1 (centres undefined) | · | · | · | · | 21µM* | 26µM*
O=[N+]([O-])c1ccc(N/N=C\c2cccn2-c2ccccc2)nc1 | 15µM* | ? | ? | 93 | ? | 12µM*
Cc1cccc(C)c1NC(=O)C(c1ccccc1)N1CCC2(CC1)OCCO2 (centres undefined) | 4% | · | 0%[9.22 µM] | -8 | -18% | -9%
O=c1c2ccccc2nc2n1-c1ccccc1CCC2 | 22% | 3% | 2% | 5 | 16µM* | ?
COc1ccc(C(=O)CCC(=O)O)c2ccccc12 | 1% | · | -8% | · | -10% | 1%
CCN(CC)C(=O)CCSc1nnc(-c2ccco2)o1 | 0% | 11% | ? | 0 | 1% | 6%
COc1ccc(Br)cc1CN1CCC(N2CCCC2)CC1 | 23µM* | 6% | ? | -67* | ? | ?
O=C(Nc1cccc(NC(=O)c2cccnc2)c1)c1ccccc1 | -1% | ? | -5% | 3 | ? | -21%
